# Measurements from PubChem BioAssay (NCI).
# This is part of a sample that, as a whole, favours compounds with a hit. Of some 83,000 tested, about 20% had one in any assay.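 Values shown are percent growth following 48 h exposure of cells in 96-well plates to a single concentration of compound; below 10 was considered active.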 Active and inactive are the calls of the source.
# Tested on: 786-0 renal
# Test: NCI-60 one-dose screen, 48 h (100 = growth as untreated, 0 = no growth, -100 = all killed)
# Settings: 10 µM unless noted
row,Compound,growth
1,COc1cc2c(c(Br)c1N)-c1cc(Br)c(N)cc1C2=O,58.8% (inactive)
2,CCN(CC)CCSC(=O)C(O)(c1ccccc1)C1CCCC1 (configuration not stated),169% (inactive)
3,CCN(CC)CCCOc1ccc2c(c1)O/C(=C\c1cccc(OC)c1)C2=O,93.8% (inactive)
4,CCOC(=O)/C(C#N)=C(\C)CCc1ccccc1,90.1% (inactive)
5,O=C(CCN1CCCCC1)c1ccc(Cl)cc1,103% (inactive)
6,C[C@H]1[C@H](C)CC[C@]2(C(=O)O)CC[C@]3(C)C(=CC[C@@H]4[C@@]5(C)C/C(=C/c6ccco6)C(=O)C(C)(C)[C@@H]5CC[C@]43C)[C@H]12,-40.3% [100 µM] (active)
7,Cc1ccc(NC(=O)N[C@@H](Cc2cc(F)cc(F)c2)C(=O)N[C@@H]2C(=O)N3CCC[C@H]3C(=O)N3CCOC[C@H]3C(=O)N[C@@H](C)C(=O)N3C[C@H](C)C[C@H]3C(=O)O[C@H]2C)cc1,34.1% (inactive)
8,CCCCOC(=O)c1c(C)[nH]c(/C=C2\N=C(c3ccc[nH]3)C=C2OC)c1C,-32.6% (active)
9,O=C(O)c1cn(C2CC2)c2cc(N3CCN(Cc4cc(Cl)ccc4O)CC3)c(F)cc2c1=O,85.1% (inactive)
10,C[n+]1cccc(NC(=O)c2ccc3ccc4ccc(C(=O)Nc5ccc[n+](C)c5)nc4c3n2)c1,76.2% (inactive)
11,O=c1cc(-c2ccccc2)oc2cc(OCc3cn(Cc4ccc(F)cc4)nn3)cc(O)c12,2.24% [100 µM] (active)
12,CCc1ccc(NC(=O)N[C@@H](Cc2cc(F)cc(F)c2)C(=O)N[C@@H]2C(=O)N3C[C@H](O)C[C@H]3C(=O)N3CCOC[C@H]3C(=O)N[C@@H](C)C(=O)N3C[C@H](C)C[C@H]3C(=O)O[C@H]2C)cc1,89.1% (inactive)
